In the library only some 2.3% were active in any assay of this set; here they are far more common.
Jurkat NFkB inh: inhibitors of induced NF-kB luciferase reporter, primary screen, TCR NF-kB activation inhibitor project, cell-based, luminescence, uHTS; inhibition, % at 4 µM; Jurkat, PMA/ionomycin-induced NF-kB luciferase reporter; 0.53% of 330,000 active; in the data active = inhibition above about 50%
TRPM1 prom inh: inhibitors of MITF-dependent TRPM1 promoter reporter, primary screen, cell-based, SK-MEL-5, single point, luciferase; SK-MEL-5 TRPM1 promoter luciferase, 24 h; inhibition, % at 12.5 µM; 0.83% of 330,000 active; AID 488899, 2010;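 active = mean inhibition across replicates of 60% or more, whatever share of single replicates reaches that level; inconclusive = some that reach 60%, reason not given; inactive = mean inhibition across replicates below 60%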
EBV LMP1 NFkB: EBV LMP1-driven NF-kappaB luciferase reporter inhibitors, primary screen, cell-based, luminescence, single point. LMP1-induced NF-kappaB luciferase reporter cells. inhibition, % at 12.5 µM. 0.69% of 350,000 active. AID 504558, 2011; in the data active = inhibition above about 41%; inconclusive = no clear call, values can overlap the other calls
697 NFkB inh: inhibitors of PMA/ionomycin-induced NF-kB reporter, 697 cells, primary screen, B-cell NF-kB inhibitor project, cell-based, luminescence, uHTS; 697 B-cell NF-kB luciferase reporter, 16 h; 0.33% of 330,000 active; inhibition, % at 4 µM; in the data active = inhibition above about 35%
Gli-Sufu block: Gli-Sufu pathway antagonists, primary screen, luciferase luminescence, Sufu-KO-LIGHT cells, uHTS; AID 588413, 2011; inhibition, % at 5 µM; 0.74% of 340,000 active; Sufu-KO-LIGHT fibroblasts, Gli luciferase reporter luminescence;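 active = inhibition above about 55%, limit read from the data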
Shn3 inh set2: reduction of Shn3 3'UTR firefly luciferase signal, primary screen, Schnurri-3 inhibitor project, cell-based, Clone20 osteoblasts, set 2; inhibition, % at 12.5 µM; 0.52% of 360,000 active; Clone20 osteoblast Shn3 3'UTR firefly luciferase, 24 h;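 active = mean inhibition of at least 75% with every replicate also reaching 75%; inconclusive = mean inhibition at least 75% but some replicate below; inactive = mean inhibition below 75%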
Gli antag conf: Gli-SUFU pathway antagonists, confirmation, single concentration, luciferase luminescence, Sufu-KO-LIGHT cells | AID 602428, 2012 | shares compounds with Gli-Sufu block | Gli luciferase reporter | inhibition, % at 5 µM | 40% of 2,500 active;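 active = mean inhibition at 5 µM reaching about 45%, limit read from the data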
Gli cytotox: cytotoxicity in Sufu-KO-LIGHT cells, confirmation, cytotoxicity control for Gli-SUFU antagonist project, cell-based, ATP luminescence, single concentration; cytotoxicity, % at 5 µM; AID 651994, 2013; 32% of 2,500 active; shares compounds with Gli-Sufu block;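 active = mean cytotoxicity at 5 µM above about 25%, limit read from the data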;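 also: cells exposed to compound overnight for roughly 16 to 18 hours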
Wnt3a cs: Wnt3a reporter signal inhibition, confirmation, counter-screen for Gli-SUFU antagonist project, Wnt-LIGHT cells, luminescence, single concentration | shares compounds with Gli-Sufu block | Wnt3a-driven luciferase reporter | inhibition, % at 6.25 µM | 20% of 2,500 active | AID 651995, 2013;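 active = mean inhibition above about 25%, limit read from the data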
Numbers stand for hits; n = inactive; u = inconclusive; x = not tested or not shown.

SMILES	Jurkat NFkB inh	TRPM1 prom inh	EBV LMP1 NFkB	697 NFkB inh	Gli-Sufu block	Shn3 inh set2	Gli antag conf	Gli cytotox	Wnt3a cs
COC(=O)c1sc(NC(=O)c2cc(-c3ccccc3)nc3ccccc23)c(C#N)c1C	n	n	n	n	69	n	82	31	62
CC1=C(C(=O)OCC(C)C)C(c2cccc(F)c2)N2C(=O)C(C)SC2=N1 (stereo not drawn)	n	n	n	n	65.3	n	n	n	n
CCn1c(CCNC(=O)c2ccc(Cl)cc2Cl)n[nH]c1=S	n	n	n	n	n	n	x	x	x
CCOC(=O)N1CCC(NC(=O)c2ccc(CS(=O)c3cccc(Cl)c3)o2)CC1 (stereo not drawn)	n	n	n	n	n	n	x	x	x
CC1=C(C(=O)N2CCOCC2)CC(CC(=O)NC(c2ccccc2)c2ccccc2)C(=O)N1Cc1ccc(C(C)(C)C)cc1 (stereo not drawn)	x	x	n	x	x	n	x	x	x
NC(=O)[C@@H]1CCCNc2c(F)cc([N+](=O)[O-])cc2C(=O)N[C@@H](CCC(=O)O)C(=O)N[C@@H](CO)C(=O)N1	n	n	n	n	n	n	x	x	x
COc1ccc(CNC(=O)c2cc(-c3cc(C)ccc3O)n[nH]2)cc1	n	n	n	n	n	n	x	x	x
CCOC(=O)c1c(NC(=O)COc2ncnc3ccccc23)sc(C(C)=O)c1C	n	n	n	n	55.5	n	n	n	n
COc1ccc(Br)cc1/C=N/NC(=O)c1cc(Br)ccc1O	n	x	x	n	x	x	x	x	x
Cc1ccc(Cn2c(CCNc3nc(-c4ccc(Cl)c([N+](=O)[O-])c4)cs3)nc3cc(Cl)c(Cl)cc32)cc1	n	n	n	n	n	n	x	x	x
CC1(OC(=O)c2ccco2)C(=O)C=C2C=C(c3ccc(C#N)cc3)OC=C2C1=O (stereo not drawn)	n	x	x	n	x	x	x	x	x
CC(CNC(=O)CCn1c(=O)c2cccn2c2ccc(F)cc21)c1ccccc1 (stereo not drawn)	n	n	n	n	n	n	x	x	x
COc1ccc2c(c1)c(C)cc[n+]2Cc1ccccc1	n	n	n	n	65	n	67	n	n
O=C(NCCCCc1ccccc1)c1cc([N+](=O)[O-])cc([N+](=O)[O-])c1	n	n	n	n	n	n	x	x	x
CCOC(=O)C1(CC2CCCCO2)CCN(Cc2cc3ccccc3[nH]2)CC1 (stereo not drawn)	n	n	n	n	59	n	n	n	n
CCCCC(CC)C(=O)NCc1ccccc1OC (stereo not drawn)	n	n	n	n	n	n	x	x	x
CCc1nnc(NC(=O)CCC(=O)N2CCN(c3cccc(Cl)c3)CC2)s1	n	n	n	n	n	n	x	x	x
C[N+]1(C2CCC3CCCC2C3O)CCCCC1 (stereo not drawn)	n	n	n	n	n	n	x	x	x
O=C(NCCCN1CCOCC1)c1ccccc1	n	n	n	n	61	n	n	n	n
CCCCNC1=CC(=O)C(NCCCC)=CC1=O	x	n	n	x	n	n	x	x	x
CC(C)n1nc(CC(=O)O)c2ccccc2c1=O	n	n	n	n	n	n	x	x	x
CCOc1cc(C(=O)OCc2ccc([N+](=O)[O-])cc2)ccc1OCC(=O)N1CCOCC1	n	n	n	n	n	n	x	x	x
COc1ccc(CNC(=O)CCCn2ccc3cc(S(=O)(=O)N4CCCC4)ccc32)cc1	n	n	n	n	59.3	n	n	26.6	n
CC(=O)NC(CCS(C)(=O)=O)C(=O)Nc1cc(C)ccc1C (stereo not drawn)	n	n	n	n	n	n	n	n	n
CCCCCn1c(CN2CCN(c3cc(Cl)ccc3C)CC2)nc2c1c(=O)[nH]c(=O)n2C	n	n	n	n	n	n	n	n	n
SMILES	Jurkat NFkB inh	TRPM1 prom inh	EBV LMP1 NFkB	697 NFkB inh	Gli-Sufu block	Shn3 inh set2	Gli antag conf	Gli cytotox	Wnt3a cs
CCCCn1c(CN(C)Cc2ccccc2)nc2c1c(=O)n(C)c(=O)n2C	n	n	n	n	60	87	52	n	n
CCOC(=O)N1CCN(C(=O)Cn2ncc3ccccc32)CC1	n	n	n	n	n	n	x	x	x
NCCc1nnc(SCc2ccc(F)cc2)o1	n	n	n	n	68	n	n	n	n
CC(=NCCc1ccccc1)C1=C(O)CSC1=O	n	n	n	n	n	n	x	x	x
C=CCNC(=O)c1ccc(CN2CCC(Cc3ccccc3)CC2)cc1	n	n	n	n	56	n	n	n	n
CC(C)(CO)NCC(O)Cn1cc(C=O)c2ccccc21 (stereo not drawn)	n	n	n	n	n	n	n	n	n
COC(=O)c1ccc(/C=C2/SC(=S)N(CCCC(=O)Nc3ccccn3)C2=O)cc1	n	n	n	n	n	n	x	x	x
Cc1cc(C)nc(/N=C(\N)Nc2ccc(CC(=O)OC(C)C)cc2)n1	n	n	n	n	65	n	48	38	n
COc1ccc(N=C2S/C(=C\c3ccc(OCC(=O)O)cc3)C(=O)N2CCc2c[nH]c3ccccc23)cc1	n	n	n	n	n	n	x	x	x
CCN(CC)CCNc1ccc(C)c2sc3ccc(O)cc3c(=O)c12	x	85	n	x	67	n	69	n	n
Cc1ccc(CC2SC(=Nc3ccccc3)N(c3ccccc3)C2=O)cc1 (stereo not drawn)	n	n	n	n	58	n	n	n	n
Cc1sc2ncnc(SCC(=O)N3CCN(C(=O)c4ccco4)CC3)c2c1C	n	n	n	n	n	n	x	x	x
Cc1cccc(C(=O)NC2CCN(C(=O)Nc3ccccc3C)CC2)c1	n	n	n	n	67	n	n	n	n
Cc1cc(Nc2cccc(F)c2)nc(NCc2ccccc2)n1	n	n	n	n	58.9	n	n	n	n
Cc1ccc(NC(=O)c2cc(C)n(-c3cccc(C)c3)c2C)cc1	n	n	n	n	77	n	86	67	89
O=C(COc1ccc(Cl)cc1Cl)NC(=S)N1CCCc2ccccc21	n	n	n	n	n	n	n	n	n
CC1CCN(Cc2c(C(=O)N/N=C/c3cccc(Cl)c3)nnn2-c2nonc2N)CC1	n	n	n	n	n	n	x	x	x
CC(NC(=O)CCNC(=O)c1ccccc1Cl)C1CC2CCC1C2 (stereo not drawn)	n	n	n	n	n	n	n	n	n
